# Test results: PubChem BioAssay (Tox21)
# Several values for one entry are separate records, joined by “and”; a condition that tells them apart may be missing. Equal values may be shown once. Results filed as inconclusive are left out. A call without a number means that no potency is given here. Activity calls are given as the source filed them. Unless noted, calls come from the whole dose curve; as a rule, active = well fitted curve in the direction sought with a large enough effect in the repeat runs; inconclusive = weak or mixed curves; inactive = no such curve, though single readings can be large; an effect the other way counts as inactive or inconclusive.
# Legend:
# [1] = biological target: Aryl hydrocarbon receptor (Homo sapiens) (UniProt P35869); experiment: qHTS assay to identify small molecule that activate the aryl hydrocarbon receptor (AhR) signaling pathway (AID 743085); note: nearly all actives have a fitted effect of over 15% in size; note: potency is the fitted concentration of half-maximal effect;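 for activation: HG2L7.5c1 human HepG2 liver cells with stably integrated DRE-driven firefly reporter; series mostly up to about 70 µM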
# Procedure, shortened: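 Steps: seed HepG2-AhR-luc cells; allow 5 h at 37C; pin-transfer test compound or vehicle; incubate 24 h at 37C; add viability dye (30 min, 37C) and read fluorescence; add luciferase substrate (30 min, RT) and read luminescence.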
# [2] = qHTS assay to identify small molecule antagonists of the peroxisome proliferator-activated receptor gamma (PPARg) signaling pathway - cell viability counter screen (AID 743194); settings: Potency: co-treated with 50 nM rosiglitazone unless noted; note: nearly all actives have a fitted effect of over 55% in size; note: potency is the fitted concentration of half-maximal effect
# Procedure, shortened: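 Cytotoxicity counter screen in PPARg-bla HEK293H cells, same wells as reporter assay. Compounds plus 50 nM rosiglitazone (final) for 17 h at 37 C, then viability read by CellTiter-Glo luminescence.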
# [3] = qHTS assay for small molecule agonists of the antioxidant response element (ARE) signaling pathway (AID 743202; active = well fitted activation curve with a large enough effect in the signal ratio in the repeat runs, not every such curve was filed as active; the % refers to the signal ratio; note: potency is the fitted concentration of half-maximal effect)
# Procedure, shortened: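 HepG2 ARE-bla cells; 16 h treatment at 37 C; FRET-based beta-lactamase fluorescence read after 2 h substrate incubation at room temperature.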
# [4] = qHTS assay for small molecule activators of the heat shock response signaling pathway - cell viability counter screen (AID 743209); note: nearly all actives have a fitted effect of over 50% in size; note: potency is the fitted concentration of half-maximal effect
# Procedure, shortened: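 HSE-bla HeLa; 1500 cells/well; overnight 37 C, 5% CO2; compound 5 h 37 C; LiveBLAzer B/G substrate 2.5 h RT; CellTiter-Glo 30 min RT; luminescence.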
# [5] = qHTS assay to identify small molecule that activate the aryl hydrocarbon receptor (AhR) signaling pathway - cell viability counter screen (AID 743086); note: nearly all actives have a fitted effect of over 45% in size; note: potency is the fitted concentration of half-maximal effect
# Procedure, shortened: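 HepG2-AhR-luc (HG2L7.5c1) cells, 4000/well, treated 24 h at 37 C with compound; viability measured as CellTiter-Fluor fluorescence after 30 min in the same wells as the luciferase read.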
# [6] = qHTS assay to identify small molecule agonists of the peroxisome proliferator-activated receptor delta (PPARd) signaling pathway - cell viability counter screen (AID 743211); note: nearly all actives have a fitted effect of over 55% in size; note: potency is the fitted concentration of half-maximal effect
# Procedure, shortened: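 Viability of GeneBLAzer PPARd UAS-bla HEK293H cells was assessed after 17 h compound incubation at 37C, using CellTiter-Glo reagent added after the reporter read and luminescence recorded 30 min later.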
# [7] = qHTS assay for small molecule activators of the heat shock response signaling pathway (AID 743210; active = well fitted activation curve with a large enough effect in the signal ratio in the repeat runs, with a control signal flat, not every such curve was filed as active; the % refers to the signal ratio;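 note: HeLa cells with beta-lactamase reporter driven by heat shock elements; series mostly up to about 63 µM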)
# Procedure, shortened: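 Following overnight attachment, HSE-bla HeLa cells received test compounds for 5 h at 37 C; beta-lactamase activity was then detected via FRET substrate fluorescence.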
# [8] = qHTS assay for small molecule agonists of the antioxidant response element (ARE) signaling pathway - cell viability counter screen (AID 743203; calls by dose curve; note: nearly all actives have a fitted effect of over 55% in size; note: potency is the fitted concentration of half-maximal effect)
# Procedure, shortened: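 Luminescence read-out (CellTiter-Glo, 30 min at room temperature) measured cell viability in the same wells as the ARE beta-lactamase reporter. HepG2 ARE-bla cells were treated with compounds for 16 hrs at 37C/5% CO2.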
# [9] = biological target: Peroxisome proliferator-activated receptor gamma (Homo sapiens) (UniProt P37231); experiment: qHTS assay to identify small molecule antagonists of the peroxisome proliferator-activated receptor gamma (PPARg) signaling pathway (AID 743191; calls by dose curve; note: nearly all actives have a fitted effect of over 30% in size; note: potency is the fitted concentration of half-maximal effect)
# Procedure, shortened: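 GeneBLAzer PPARg UAS-bla HEK293H cells, 5 h post-plating, exposed to compounds 17 h at 37C. LiveBLAzer B/G FRET substrate added for 1 h at room temperature; beta-lactamase reporter read by fluorescence intensity.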
# [10] = biological target: Peroxisome proliferator-activated receptor gamma (Homo sapiens) (UniProt P37231); experiment: qHTS assay to identify small molecule agonists of the peroxisome proliferator-activated receptor gamma (PPARg) signaling pathway (AID 743094; active = well fitted activation curve with a large enough effect in the signal ratio in the repeat runs, not every such curve was filed as active; the % refers to the signal ratio)
# Procedure, shortened: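 HEK293H PPARg-bla cells, 5 h settle at 37C/5% CO2; compound (DMSO) 17 h, 37C; B/G FRET substrate 1 h RT; fluorescence intensity read-out. qHTS format.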
# Sequence of Aryl hydrocarbon receptor (Homo sapiens) (P35869 whole entry, looked up): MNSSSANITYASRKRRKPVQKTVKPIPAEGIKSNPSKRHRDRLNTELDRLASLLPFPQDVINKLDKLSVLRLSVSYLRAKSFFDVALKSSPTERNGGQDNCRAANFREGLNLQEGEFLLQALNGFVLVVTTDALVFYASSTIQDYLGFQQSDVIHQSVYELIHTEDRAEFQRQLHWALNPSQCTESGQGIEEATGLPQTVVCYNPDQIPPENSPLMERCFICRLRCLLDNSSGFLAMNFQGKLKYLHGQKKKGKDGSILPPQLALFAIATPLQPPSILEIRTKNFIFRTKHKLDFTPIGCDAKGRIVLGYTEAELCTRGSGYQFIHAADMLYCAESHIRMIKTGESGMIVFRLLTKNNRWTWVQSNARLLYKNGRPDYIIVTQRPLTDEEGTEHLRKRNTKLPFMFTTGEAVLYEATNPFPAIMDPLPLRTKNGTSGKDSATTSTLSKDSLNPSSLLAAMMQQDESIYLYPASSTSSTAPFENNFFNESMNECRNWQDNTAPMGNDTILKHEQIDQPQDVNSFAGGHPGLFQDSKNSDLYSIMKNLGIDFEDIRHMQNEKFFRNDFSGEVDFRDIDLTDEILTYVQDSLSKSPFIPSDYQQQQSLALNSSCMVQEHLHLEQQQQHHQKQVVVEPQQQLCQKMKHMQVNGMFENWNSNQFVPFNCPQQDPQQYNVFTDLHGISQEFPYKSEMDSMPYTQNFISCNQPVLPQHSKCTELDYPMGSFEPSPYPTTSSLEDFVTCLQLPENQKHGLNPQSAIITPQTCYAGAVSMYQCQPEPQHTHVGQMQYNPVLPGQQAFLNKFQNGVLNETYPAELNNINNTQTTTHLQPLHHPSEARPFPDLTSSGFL
# Sequence of Peroxisome proliferator-activated receptor gamma (Homo sapiens) (P37231 whole entry, looked up): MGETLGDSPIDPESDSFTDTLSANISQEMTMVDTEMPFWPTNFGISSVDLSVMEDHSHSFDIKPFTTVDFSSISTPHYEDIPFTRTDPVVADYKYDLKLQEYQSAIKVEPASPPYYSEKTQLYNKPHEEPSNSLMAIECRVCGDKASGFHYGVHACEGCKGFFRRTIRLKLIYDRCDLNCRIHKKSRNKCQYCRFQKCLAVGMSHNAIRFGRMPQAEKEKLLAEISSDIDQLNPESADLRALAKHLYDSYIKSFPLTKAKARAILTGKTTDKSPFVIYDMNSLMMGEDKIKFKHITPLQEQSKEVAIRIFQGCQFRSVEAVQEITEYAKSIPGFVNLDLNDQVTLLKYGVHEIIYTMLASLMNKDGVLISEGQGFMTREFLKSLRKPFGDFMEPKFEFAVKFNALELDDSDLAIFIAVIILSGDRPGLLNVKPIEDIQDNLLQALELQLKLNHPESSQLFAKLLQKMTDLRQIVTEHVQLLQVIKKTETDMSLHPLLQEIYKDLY
structure (smiles),measurement,setting,value
O=c1oc2ccccc2c(O)c1Cc1c(O)c2ccccc2oc1=O,Potency,[1],inactive
same,Potency,[2],inactive
same,Potency,[3],7.5 µM (active)
same,Potency,[4],inactive
CC(=O)[O-].[Tl+],Potency,[1],inactive
same,Potency,[5],inactive
same,Potency,[2],inactive
same,Potency,[4],inactive
same,Potency,[6],inactive
COC12CC[C@@]3(C[C@@H]1C(C)(O)C(C)(C)C)[C@H]1Cc4ccc(O)c5c4[C@@]3(CCN1CC1CC1)[C@H]2O5 (stereo partly drawn),Potency,[1],inactive
same,Potency,[5],60.7 µM (active)
same,Potency,[2],inactive
same,Potency,[6],48.2 µM (active)
COC(=O)N(C(=O)N1CO[C@@]2(C(=O)OC)Cc3cc(Cl)ccc3C2=N1)c1ccc(OC(F)(F)F)cc1,Potency,[1],inactive
same,Potency,[5],inactive
same,Potency,[4],inactive
Nc1ccc(Sc2ccc(N)cc2)cc1,Potency,[1],13.7 µM (active)
same,Potency,[5],inactive
same,Potency,[2],inactive
same,Potency,[4],inactive
same,Potency,[7],inactive
CCC(C)c1cc([N+](=O)[O-])cc([N+](=O)[O-])c1OC(=O)C=C(C)C (stereo not drawn),Potency,[1],inactive
same,Potency,[2],54.9 µM (active)
same,Potency,[8],27.3 µM (active)
same,Potency,[4],inactive
CCCCCCCCc1ccc(O)cc1,Potency,[1],inactive
same,Potency,[5],inactive
same,Potency,[4],42.3 µM (active)
S=C=Nc1cccc2ccccc12,Potency,[1],13.5 µM (active)
same,Potency,[9],inactive
same,Potency,[2],inactive
same,Potency,[6],24.3 µM (active)
S=C(SSC(=S)N1CCCCC1)N1CCCCC1,Potency,[1],inactive
same,Potency,[2],inactive
same,Potency,[8],inactive
same,Potency,[4],0.106 µM (active)
same,Potency,[6],0.188 µM (active)
N#CCCC(Br)(C#N)CBr (stereo not drawn),Potency,[1],inactive
same,Potency,[5],inactive
same,Potency,[4],49 µM (active)
CCOP(=O)(NC(C)C)Oc1ccc(SC)c(C)c1 (stereo not drawn),Potency,[1],14.8 µM (active)
same,Potency,[10],inactive
same,Potency,[8],inactive
CS(=O)(=O)c1ccc(C(=O)C2C(=O)CCCC2=O)c([N+](=O)[O-])c1,Potency,[1],inactive
same,Potency,[5],inactive
same,Potency,[8],inactive
same,Potency,[4],inactive
same,Potency,[7],inactive
same,Potency,[6],inactive
CC(C)(C)C(O)/C(=C\c1ccc(Cl)cc1Cl)n1cncn1 (stereo not drawn),Potency,[1],inactive
same,Potency,[9],52.8 µM (active)
same,Potency,[8],74 µM (active)
same,Potency,[4],inactive
same,Potency,[6],66.5 µM (active)
CC1(C)CN=C(NN=C(/C=C/c2ccc(C(F)(F)F)cc2)/C=C/c2ccc(C(F)(F)F)cc2)NC1,Potency,[1],1.22 µM (active)
same,Potency,[5],27.3 µM (active)
same,Potency,[2],9.77 µM (active)
same,Potency,[4],24.5 µM (active)
same,Potency,[6],7.76 µM (active)
CC(C)(C)c1ccc(CSc2cnn(C(C)(C)C)c(=O)c2Cl)cc1,Potency,[1],inactive
same,Potency,[5],inactive
same,Potency,[8],24.3 µM (active)
same,Potency,[7],inactive
CN(C)[C@@H]1C(=O)C(C(N)=O)=C(O)[C@@]2(O)C(=O)C3=C(O)c4c(O)ccc(Cl)c4[C@@](C)(O)[C@H]3C[C@@H]12,Potency,[1],inactive
same,Potency,[5],inactive
same,Potency,[8],inactive
same,Potency,[4],inactive
same,Potency,[6],inactive
O=C(Nc1ccc2[nH]ccc2c1)c1cc2cc(F)ccc2n1Cc1cccc(F)c1,Potency,[1],inactive
same,Potency,[2],19.5 µM (active)
same,Potency,[8],30.6 µM (active)
same,Potency,[4],49 µM (active)
same,Potency,[6],24.5 µM (active)
[Hg+2].[I-].[I-],Potency,[1],inactive
same,Potency,[2],8.71 µM (active)
same,Potency,[4],27.5 µM (active)
CSCCCN=C=S,Potency,[1],inactive
same,Potency,[5],inactive
same,Potency,[4],43.6 µM (active)
CCCCCCCCCCCCCCCC[n+]1ccccc1,Potency,[1],inactive
same,Potency,[2],26.6 µM (active) [middle of 4 runs]
same,Potency,[8],26.9 µM (active) [middle of 4 runs]
same,Potency,[4],28.8 µM (active) and 24.5 µM (active) and 48.3 µM (active)
same,Potency,[6],23.7 µM (active) [middle of 4 runs]
c1ccc2c(c1)OCC(C1=NCCN1)O2 (stereo not drawn),Potency,[1],inactive
same,Potency,[2],inactive
same,Potency,[3],13.3 µM (active)
same,Potency,[8],inactive
same,Potency,[4],inactive
same,Potency,[6],23.7 µM (active)
CCCN(CCC)CCc1c[nH]c2ccccc12,Potency,[1],inactive
same,Potency,[10],inactive
same,Potency,[9],inactive
same,Potency,[2],inactive
same,Potency,[4],inactive
N#CSCSC#N,Potency,[1],inactive
same,Potency,[5],inactive
same,Potency,[2],27.3 µM (active)
same,Potency,[4],19.9 µM (active) and 12.2 µM (active)
same,Potency,[6],50.1 µM (active) and 43.2 µM (active)
Oc1ccc(C2(c3ccc(O)cc3)c3ccccc3-c3ccccc32)cc1,Potency,[1],inactive
same,Potency,[2],17.4 µM (active)
same,Potency,[8],27.3 µM (active)
same,Potency,[4],21.9 µM (active)
same,Potency,[6],43.6 µM (active)
N#CC(Cl)Cl,Potency,[1],inactive
same,Potency,[5],inactive
same,Potency,[8],inactive
same,Potency,[4],inactive
same,Potency,[6],inactive
CC(C)CC(C)(c1ccc(O)cc1)c1ccc(O)cc1,Potency,[1],inactive
same,Potency,[2],61.7 µM (active)
same,Potency,[8],54.5 µM (active)
same,Potency,[4],55.1 µM (active)
same,Potency,[6],55.1 µM (active) and 34.7 µM (active)
CN(C)C1CSSSC1,Potency,[1],inactive
same,Potency,[10],inactive
same,Potency,[2],inactive
same,Potency,[3],34.3 µM (active)
same,Potency,[8],inactive
same,Potency,[4],inactive
same,Potency,[7],inactive
same,Potency,[6],inactive
CC(=O)[O-].CC(=O)[O-].[Hg+2],Potency,[1],inactive
same,Potency,[5],7.7 µM (active)
same,Potency,[2],0.977 µM (active)
same,Potency,[4],1.38 µM (active)
same,Potency,[6],1.74 µM (active)
Oc1ccc(C2(c3ccc(O)cc3)CCCCC2)cc1,Potency,[1],inactive
same,Potency,[2],41.3 µM (active)
Cc1cc(C)c(C2=C(OC(=O)CC(C)(C)C)C3(CCCC3)OC2=O)c(C)c1,Potency,[1],inactive
same,Potency,[5],inactive
same,Potency,[2],inactive
same,Potency,[4],inactive
same,Potency,[7],inactive
CCc1nn(C)c(C(=O)NCc2ccc(C(C)(C)C)cc2)c1Cl,Potency,[1],inactive
same,Potency,[5],inactive
same,Potency,[4],54.9 µM (active)
same,Potency,[6],38.9 µM (active)
Oc1cc(Cl)c(Cl)c(Cl)c1,Potency,[1],inactive
same,Potency,[5],inactive
same,Potency,[2],13.1 µM (active)
same,Potency,[6],46.5 µM (active)
